Assay results: PubChem BioAssay (NCATS)
Results filed as inconclusive are left out. A call without a number means that no potency is given here. Activity calls are given as the source filed them. The call rests on the fitted dose curve; in most records, active means well fitted inhibition curve with a large enough effect; inconclusive means small, poorly fitted or top-dose-only effect; inactive means no such curve, though single readings can be large or run the other way.

Test system: Zika virus NS2B-NS3 protease (unlinked)
Test: Optimization of GU AMC qHTS for Zika virus inhibitors: Unlinked NS2B-NS3 protease assay (AID 1347151); further: nearly all actives have a fitted effect of over 80% in size
Details: recombinant ZIKV NS2B-NS3 protease, fluorogenic AMC substrate; series mostly up to 52.5 µM
Procedure, shortened: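 Fluorescence gain (340/450 nm) over 15 min at room temperature, ~20% conversion, gave percent inhibition fitted to a 4-parameter Hill equation; enzyme was unlinked NS2B-NS3 (25 nM final), pH 8.0 Tris buffer.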
Potency means the concentration at half of the fitted maximal effect.

Row | SMILES | Potency
1 | CN(C(=O)Cc1ccc(Cl)c(Cl)c1)C(CN1CCCC1)c1cccc(OCC(=O)O)c1 (stereo unspecified) | inactive
2 | CC(=O)NBr | inactive
3 | Cc1cc([C@@H]2CCCN2C)on1 | inactive
4 | O=[N+]([O-])c1ccc2nc(N3CCNCC3)ccc2c1 | inactive
5 | NCC(O)c1cc(O)c(O)cc1F (stereo unspecified) | inactive
6 | CCCN(CCC)[C@H]1CCc2c(F)ccc(O)c2C1 | inactive
7 | C[C@@H]1O[C@@H](O[C@H]2C[C@@H](O)[C@]3(CO)[C@@H]4C(CC[C@]3(O)C2)[C@@]2(O)CC[C@H]([C@@H]3COC(=O)C3)[C@@]2(C)C[C@H]4O)[C@H](O)[C@H](O)[C@H]1O (stereo partly specified) | inactive
8 | CC(=O)c1c(O)c(C)c(O)c(Cc2c(O)c3c(c(C(=O)/C=C/c4ccccc4)c2O)OC(C)(C)C=C3)c1O | 11.9 µM (active)
9 | NC(N)=NOCC[C@H](N)C(=O)O | inactive
10 | CN1CCc2cccc(Cl)c2CC1 | inactive
11 | CCCN(CCC)[C@@H]1CCc2cccc(O)c2C1 | inactive
12 | C=CCN1CCC23c4c5ccc(O)c4O[C@H]2C(=O)CC[C@@]3(O)C1C5 (stereo partly specified) | inactive
13 | CCNC(=O)[C@H]1O[C@@H](n2cnc3c(N)ncnc32)[C@H](O)[C@@H]1O | inactive
14 | CP(=O)(O)C1=CCNCC1 | inactive
15 | CNc1ccc2oc(C[C@H]3O[C@@]4(CC[C@H]3C)O[C@H]([C@H](C)C(=O)c3ccc[nH]3)[C@H](C)C[C@H]4C)nc2c1C(=O)O | 23.8 µM (active)
16 | c1ccc2c(c1)[I+]c1ccccc1-2 | inactive

Row | SMILES | Potency
17 | CC(N)Cc1c[nH]c2ccc(OCc3cccs3)cc12 (stereo unspecified) | inactive
18 | COc1ccc2c(c1)C13CCCCC1C(C2)N(C)CC3 (stereo unspecified) | inactive
19 | NCC(CP(=O)(O)O)c1ccc(Cl)cc1 (stereo unspecified) | inactive
20 | CO[C@H]1CC=C2CCN3CCC4=C(CC(=O)OC4)[C@]23C1 | inactive
21 | OCc1cnc[nH]1 | inactive
22 | CC(C)(O)[C@@H]1C2OC(=O)[C@@H]1[C@]1(O)C[C@H]3O[C@]34C(=O)O[C@H]2[C@]14C (tested in a mixture with another compound) | inactive
23 | CC(C)(C)c1o[nH]c(=O)c1CC(N)C(=O)O (stereo unspecified) | inactive
24 | N[C@@]1(C(=O)O)CC[C@@H](C(=O)O)C1 | inactive
25 | CCn1cnc2c(Nc3cccc(Cl)c3)nc(N[C@@H]3CCCC[C@@H]3N)nc21 | inactive
26 | CC(N)Cc1c[nH]c2ccc(O)cc12 (stereo unspecified) | inactive
27 | CC1(C(=O)O)C2CCC(O2)C1(C)C(=O)O (stereo unspecified) | inactive
28 | NC(=O)c1ccc(OCC(O)CN2CC=C(c3ccc(F)cc3)CC2)cc1 (stereo unspecified) | inactive
29 | C[N+]1(C)CCc2cc3c(cc2[C@H]1[C@@H]1OC(=O)c2c1ccc1c2OCO1)OCO3 | inactive
30 | OC1CCCCC1N1CCC(c2ccccc2)CC1 (stereo unspecified) | inactive
31 | Oc1ccc2c3c1O[C@H]1c4[nH]c5ccccc5c4C[C@@]4(O)C(C2)N(CC2CC2)CCC314 (stereo partly specified) | inactive
